According to PubChem BioAssay AID2807 (Vanderbilt High Throughput Screening Facility, 2010):
Measured potencies and affinities stand elsewhere. The source made the active and inactive calls. The rule behind the calls is not given here.

Target: Metabotropic glutamate receptor 4 (Homo sapiens) (UniProt Q14833)
Experiment: PubChem AID 2807
Settings: CHO hmGluR4/Gqi5 calcium mobilization, PAM potentiation; series mostly up to 30 µM

Sequence of Metabotropic glutamate receptor 4 (Homo sapiens) (Q14833 whole entry, looked up): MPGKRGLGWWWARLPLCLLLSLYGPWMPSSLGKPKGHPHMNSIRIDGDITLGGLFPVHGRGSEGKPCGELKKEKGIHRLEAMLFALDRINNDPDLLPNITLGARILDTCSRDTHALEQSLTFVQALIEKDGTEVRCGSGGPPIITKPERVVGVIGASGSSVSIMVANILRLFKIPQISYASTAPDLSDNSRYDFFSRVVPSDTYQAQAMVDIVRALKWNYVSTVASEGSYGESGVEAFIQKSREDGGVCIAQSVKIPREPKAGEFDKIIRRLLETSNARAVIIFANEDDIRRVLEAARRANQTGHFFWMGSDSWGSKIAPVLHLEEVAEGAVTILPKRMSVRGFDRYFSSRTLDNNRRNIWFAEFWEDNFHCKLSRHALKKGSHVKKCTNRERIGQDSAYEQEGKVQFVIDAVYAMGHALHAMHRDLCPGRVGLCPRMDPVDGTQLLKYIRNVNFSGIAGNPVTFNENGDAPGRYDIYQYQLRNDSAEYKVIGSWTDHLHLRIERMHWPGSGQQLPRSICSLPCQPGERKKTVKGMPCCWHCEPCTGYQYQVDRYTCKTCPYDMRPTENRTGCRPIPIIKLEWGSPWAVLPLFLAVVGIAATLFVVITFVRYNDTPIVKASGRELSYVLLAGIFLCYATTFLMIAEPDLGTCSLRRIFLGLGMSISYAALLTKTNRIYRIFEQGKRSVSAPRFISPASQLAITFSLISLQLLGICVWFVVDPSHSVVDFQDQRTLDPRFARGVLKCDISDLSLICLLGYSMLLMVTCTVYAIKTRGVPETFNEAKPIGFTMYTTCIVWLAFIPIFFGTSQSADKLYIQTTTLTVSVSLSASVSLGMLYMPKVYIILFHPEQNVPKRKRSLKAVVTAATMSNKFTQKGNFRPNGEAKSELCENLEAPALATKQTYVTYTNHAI

SMILES | outcome
Cn1cccc1C(=O)Nc1ccc(Cl)c(Cl)c1 | inactive
O=C(Nc1ccc(Cl)c(Cl)c1)c1cc2ccccc2o1 | inactive
O=C(Nc1ccc(Cl)c(Cl)c1)c1ccc(-c2ccccc2)o1 | inactive
O=C(Nc1ccc(Cl)c(Cl)c1)C1CCCCC1 | inactive
O=C(Nc1ccc(Cl)c(Cl)c1)c1cnccn1 | inactive
O=C(Nc1ccc(Cl)c(Cl)c1)c1ccccc1 | inactive
